Assay results taken from PubChem BioAssay AID1479 (National Center for Advancing Translational Sciences (NCATS), 2009).
The campaign covered roughly 280,000 compounds. About 820 (0.29%) were called active. Roughly 1% stayed inconclusive and do not appear here. This excerpt belongs to a sample that is enriched for actives. A number with no mark means an inactive call. Calls come from the whole dose curve; as a rule, active = well fitted curve in either direction with a large enough effect; inconclusive = small, poorly fitted or top-dose-only effect; inactive = flat fitted curve, though single readings scatter.

Assay: Total Fluorescence Counterscreen for Inhibitors of the Interaction of Thyroid Hormone Receptor and Steroid Receptor Coregulator 2
Details: TRb/SRC2 Texas Red total fluorescence interference; series mostly up to 106 µM; fluorescence change, negative = quenching: at the top concentration
Description: NIH Molecular Libraries Probe Production Network [MLPCN]
NIH Chemical Genomics Center [NCGC]
Assay Provider: R. Kip Guy, St. Jude Children's Research Hospital
Thyroid receptor (TR) regulates many homeostatic processes including basal metabolism, cardiovascular function, body weight, and lipid trafficking. TR modulators are potential therapeutics for obesity and hyperlipidemias but current thyroid analogs have undesirable side effects, particularly cardiac stimulation. To identify inhibitors that specifically prevent the interaction of TR with the steroid receptor […] 2 (SRC2), a fluorescence polarization assay was screened. This assay detects interaction of the ligand-binding domain of human TRb with a Texas Red labeled SRC2 peptide, corresponding to a 20 amino acid region of the nuclear receptor interaction domain (Arnold et al., 2006). Total fluorescence (555 nm excitation and 632 nm emission) was measured to identify potential fluorescent and light absorbing compounds. Such compounds may be artifacts that interfere with the fluorescence polarization assay.
Arnold, L. A.; Estebanez-Perpina, E.; Togashi, M.; Shelat, A.; Ocasio, C. A.; McReynolds, A. C.; Nguyen, P.; Baxter, J. D.; Fletterick, R. J.; Webb, P.; Guy, R. K. A high-throughput screening method to identify small molecule inhibitors of thyroid hormone receptor coactivator binding. Sci STKE 2006, p 13.
NCGC Assay Protocol Summary:
For screening, 5 uL/well 0.6 uM TRb and 20 nM SRC2 Texas Red in protein buffer (20mM Tris hydrochloride, 100mM NaCl, 10% glycerol, 1mM EDTA, 0.01% NP-40, 1mM DTT, 1uM T3 and 5% DMSO) was dispensed into black solid 1536-well plates (Grenier) using a solenoid-based dispenser. Following transfer of 23 nL compound or DMSO vehicle by a pin tool, the plates were centrifuged 15 s at 1000 RPM and incubated 5 hr at ambient temperature. The plates were read by an Envision (Perkin Elmer) to detect fluorescence polarization of SRC2 Texas Red (555 nm excitation and 632 nm emission). Data were normalized to unbound (all components except TRb) and bound SRC2 Texas Red controls. Total fluorescence (TF) was calculated as follows: TF = S + 2P where S and P are fluorescence readings in the parallel and perpendicular channels, respectively.
Keywords: NIH Roadmap, MLPCN, MLI, MLSMR, qHTS, NCGC, qHTS, thyroid hormone receptor, steroid receptor coactivator, fluorescence polarization
% is set by controls: 0 for no effect and ±100 for the full control effect; potency is the fitted concentration of half-maximal effect; tags give direction and shape of the fitted curve or compound fluorescence and quenching.

Compound | fluorescence change, negative = quenching | Potency
CCCC/C=C/CCCCO | -3.09% [at 201 µM] | 
N#C/C(=C/c1ccc(N2CCOCC2)o1)C(=O)N1CCOCC1 |  | 44.7 µM [fluorescent] (active)
CCOc1ccc2nc(C(=O)N3CCCC(C)C3)sc2c1 (stereo not drawn) | 1.97% | 
COc1ccc(C)cc1N(CC(=O)N1CCC(C)CC1)S(=O)(=O)c1ccc(C)cc1 | 6.06% | 
O=C(NCCc1ccccc1)c1ccc2c(c1)N(Cc1ccccc1)C(=O)c1ccccc1S2(=O)=O | -5.87% | 
COc1cccc(NC(=O)C2CCN(c3cc(C)nc4c(-c5ccc(Cl)cc5)c(C)nn34)CC2)c1 |  | 89.1 µM [quencher] (active)
COc1ccccc1NC(=O)CSc1oc(-c2ccco2)nc1S(=O)(=O)c1ccc(Br)cc1 | 0.994% | 
CCOC(=O)c1ccc(NC(=O)CCS(=O)(=O)c2ccc(C)cc2)cc1 | -1.98% | 
COc1ccc(CNC(=O)Cc2coc3ccc(C(C)C)cc23)cc1 | -20.8% | 
CC1CCCN(c2nc3c(S(=O)(=O)c4ccc(C(C)C)cc4)nnn3c3ccsc23)C1 (stereo not drawn) | -1.97% | 
Cc1ccccc1-c1nc2scc(CCNC(=O)C(=O)Nc3ccc(F)cc3F)n2n1 | -1.09% | 
COc1ccc(CCN2C(=O)N(c3cccc(OC)c3)C(=O)C2CC(=O)Nc2ccccc2)cc1 (stereo not drawn) | -1.82% | 
CC(=O)c1cccc(Nc2ccc3cc(S(=O)(=O)N4CCC(C)CC4)ccc3n2)c1 | -2.64% | 
CC1CN(C(=O)N2CCC(C(=O)NCc3ccco3)CC2)c2cc(Cl)ccc2O1 (stereo not drawn) | 8.47% | 
Cn1c(=O)[nH]c(=O)c2c1nc(NCCc1ccccc1)n2Cc1ccc(F)cc1 | -0.664% | 
O=C(Cn1c(=O)nc(-c2ccccc2)c2cc(Cl)ccc21)NCc1ccc(Cl)cc1 | -1.77% | 
CC1(C)C(=O)N(Br)C(=O)N1Br | 0.683% [at 201 µM] | 
CC(=O)N(CCN(C(C)=O)C(C)=O)C(C)=O | -0.655% [at 201 µM] | 
Cc1ccc(-c2noc(CSc3nnc(-c4ccc(Cl)cc4)n3C)n2)cc1 | 6.15% | 
Cc1csc2nc(COC(=O)c3ccc(NC(=O)COc4ccccc4F)cc3)cc(=O)n12 | -0.21% | 
O=C(CN1CCSc2ccccc21)N1CCN(c2ccccc2)CC1 | -0.0734% | 
CCN(C(=O)Cn1cc(S(=O)(=O)N2CCN(c3ccccc3F)CC2)c2ccccc2c1=O)c1ccc(C)c(C)c1 | -2.35% | 
COc1cccc(CC2(CO)CCCN(CC3=Cc4cc(OC)ccc4OC3)C2)c1 (stereo not drawn) | -6.57% | 
CCOc1ccc2nc(N3CCC(C(=O)Nc4cc(C)ccc4C)CC3)sc2c1 | 4.05% | 

Compound | fluorescence change, negative = quenching | Potency
CN(C(=O)CSc1nnc(NC(=O)Nc2ccccc2)s1)c1ccccc1 | -1.97% | 
CC(C)(C)OC(=O)N1CCC(c2c(C(=O)Nc3ccc4c(c3)OCO4)cnn2-c2ccccc2)CC1 | -6.82% | 
CCCn1c2ccccc2c2cnn(CC(=O)N(C)c3ccccc3CC)c(=O)c21 | -7.64% | 
COC(=O)c1ccc(NC(=O)CCc2c(C)nc3c(c(C)nn3-c3ccc(C)cc3)c2C)cc1 | -1.65% | 
COc1ccccc1CNC(=O)Cn1nc(C)c2nn(-c3ccc(Cl)cc3)c(C)c2c1=O | -3.71% | 
CCc1cccc(NC(=O)Cn2nc(CC)n3c(cc4cc(C)ccc43)c2=O)c1 | -3.05% | 
CCOC(=O)c1ccc(NC(=O)CC2C(=O)N(c3cccc(OC)c3)C(=O)N2C2CCCCC2)cc1 (stereo not drawn) | -1.55% | 
Cc1cccc(Cc2c(C)nc3nc(SCc4ccccc4Cl)nn3c2C)c1 | -1.22% | 
COc1ccc2c(c1)C(SCC(=O)NCc1ccccc1)CC(C)(C)O2 (stereo not drawn) | -2.94% | 
COc1ccccc1NC(=O)c1cc(S(=O)(=O)NCCc2ccccc2)ccc1F | -1.18% | 
Cc1ccccc1CNC(=O)C1CCCN(S(=O)(=O)N(C)c2ccc(F)cc2)C1 (stereo not drawn) | -1.26% | 
COc1cc2ccccc2cc1C(=O)Nc1cccc(-c2nc3ccccc3o2)c1 | 0.567% | 
OCCC(F)(F)C(F)(F)C(F)(F)C(F)(F)C(F)(F)C(F)(F)C(F)(F)C(F)(F)F | -3.95% [at 201 µM] | 
O=C(Nc1ccc2nccnc2c1)c1ccco1 | -2.35% | 
CCc1ccccc1N1C(=O)CN(S(=O)(=O)CC)CC1(C)C(=O)NC1CCCCC1 (stereo not drawn) |  | 17.8 µM [quencher] (active)
CC(NC(=O)c1cc2c(=O)n3ccccc3nc2n(C(C)C)c1=N)c1ccccc1 (stereo not drawn) | -1.91% | 
c1ccc(CNc2ncnc3[nH]ncc23)cc1 | -2.45% | 
CC(C)(C)c1ccc(NC(=O)NCc2ccco2)cc1 | -4.34% | 
Cc1cc(C)c(N)c(Cl)c1 | -1.53% [at 201 µM] | 
Cc1ccc(N)c(S(=O)(=O)O)c1 | -6.26% [at 201 µM] | 
O=S(=O)(c1ccc(C2CCCCC2)cc1)N1CCN(c2ccc(Cl)c(Cl)c2)CC1 | 1.08% | 
CC(Sc1oc(-c2ccco2)nc1S(=O)(=O)c1ccc(Br)cc1)c1ccccc1 (stereo not drawn) | 1.02% | 
COc1ccccc1CNC(=O)c1ccccc1NC(=O)c1nsc2ccccc12 | -0.019% | 
CCc1cnc2c(c1SCC(=O)N1CCC(C)CC1)c(=O)n(C)c(=O)n2C | 0.547% | 
